# Laboratory results: PMC7862700, “An all-to-all approach to the identification of sequence-specific readers for epigenetic DNA modifications on cytosine”
# What was measured:
# Test in all cases: DAPPL (digital affinity profiling via proximity ligation, sequencing); 10 mM Tris-HCl pH 7.5, 50 mM NaCl, 1 mM DTT, 4% glycerol, room temperature, 30 min; GST-TFs on glutathione beads, 16-mer random dsDNA library, 0.1% formaldehyde crosslink after washing; high values mean tight binding
# FEV = target: T1, FEV (Homo sapiens, UniProt Q99581 1-238); details: protein: recombinant; tags: N-terminal GST; dsDNA, one strand shown
# T1 sequence: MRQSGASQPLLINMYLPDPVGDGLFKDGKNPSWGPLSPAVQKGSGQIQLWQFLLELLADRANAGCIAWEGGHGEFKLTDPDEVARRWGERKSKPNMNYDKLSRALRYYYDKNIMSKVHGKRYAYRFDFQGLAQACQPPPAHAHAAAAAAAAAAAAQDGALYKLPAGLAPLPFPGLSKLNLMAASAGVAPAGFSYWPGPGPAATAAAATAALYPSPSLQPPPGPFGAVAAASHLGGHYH
# Summary of the method: (§1)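 Yeast served to express human transcription factors as GST fusions, which were then captured on glutathione beads and labelled with DNA barcodes. Pooled with a tag-only sample, they were incubated with 200 nmole of a 16-mer random double-stranded DNA library for 30 min at room temperature in Tris/NaCl/DTT/glycerol buffer, washed, crosslinked with 0.1% formaldehyde, ligated by proximity, amplified by PCR and sequenced. Dividing each hexamer's read frequency for a factor by its frequency for the tag-only sample gives the binding signal.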
# ETV5 = ETV5 (Homo sapiens, UniProt P41161 1-510); details: protein: recombinant; tags: N-terminal GST; dsDNA, one strand shown
# Chain of ETV5 (P41161 whole entry): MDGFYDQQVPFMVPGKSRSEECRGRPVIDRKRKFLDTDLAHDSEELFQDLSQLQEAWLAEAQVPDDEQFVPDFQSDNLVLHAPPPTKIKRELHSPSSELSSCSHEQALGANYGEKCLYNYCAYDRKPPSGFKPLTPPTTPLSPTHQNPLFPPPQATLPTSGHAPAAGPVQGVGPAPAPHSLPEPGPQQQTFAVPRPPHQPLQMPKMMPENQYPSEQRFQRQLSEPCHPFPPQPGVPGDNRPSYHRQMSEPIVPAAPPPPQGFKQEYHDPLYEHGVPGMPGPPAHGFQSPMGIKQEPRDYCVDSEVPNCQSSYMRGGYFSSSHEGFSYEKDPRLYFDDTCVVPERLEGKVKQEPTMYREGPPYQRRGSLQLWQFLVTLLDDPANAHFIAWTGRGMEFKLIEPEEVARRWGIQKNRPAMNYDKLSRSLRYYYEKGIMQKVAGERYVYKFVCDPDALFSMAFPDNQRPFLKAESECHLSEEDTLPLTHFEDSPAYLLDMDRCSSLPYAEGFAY
# Summary of the method: as §1
# HSF1 = HSF1 (Homo sapiens, UniProt Q00613 1-529); details: protein: recombinant; tags: N-terminal GST; chain copies: 3; dsDNA, one strand shown
# Chain of HSF1 (Q00613 whole entry): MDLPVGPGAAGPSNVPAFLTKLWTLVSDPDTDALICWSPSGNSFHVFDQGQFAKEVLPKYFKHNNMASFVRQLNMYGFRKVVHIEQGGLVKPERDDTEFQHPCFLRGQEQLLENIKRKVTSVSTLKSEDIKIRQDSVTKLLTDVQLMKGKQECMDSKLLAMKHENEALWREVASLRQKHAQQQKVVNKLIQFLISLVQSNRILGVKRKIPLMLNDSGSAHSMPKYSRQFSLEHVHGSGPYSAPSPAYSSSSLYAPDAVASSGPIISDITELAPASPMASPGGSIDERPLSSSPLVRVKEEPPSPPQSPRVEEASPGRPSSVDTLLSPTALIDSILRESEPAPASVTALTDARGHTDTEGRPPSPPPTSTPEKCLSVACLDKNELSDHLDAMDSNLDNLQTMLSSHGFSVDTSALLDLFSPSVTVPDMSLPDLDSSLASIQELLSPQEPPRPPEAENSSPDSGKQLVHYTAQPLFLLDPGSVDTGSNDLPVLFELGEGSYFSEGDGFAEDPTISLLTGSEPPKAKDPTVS
# Summary of the method: as §1
# SPIC = target: T2, SPIC (Homo sapiens, UniProt Q8N5J4 1-248); details: protein: recombinant; tags: N-terminal GST; dsDNA, one strand shown
# T2 sequence: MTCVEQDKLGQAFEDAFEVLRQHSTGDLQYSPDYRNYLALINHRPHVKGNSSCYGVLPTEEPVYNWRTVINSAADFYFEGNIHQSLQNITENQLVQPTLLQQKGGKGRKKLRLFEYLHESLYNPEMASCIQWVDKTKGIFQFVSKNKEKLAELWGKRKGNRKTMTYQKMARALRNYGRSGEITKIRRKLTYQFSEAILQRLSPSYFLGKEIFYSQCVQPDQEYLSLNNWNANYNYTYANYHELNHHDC
# Summary of the method: as §1
# ELF4 = ELF4 (Homo sapiens, UniProt Q99607 1-663); details: protein: recombinant; tags: N-terminal GST; dsDNA, one strand shown
# Chain of ELF4 (Q99607 whole entry): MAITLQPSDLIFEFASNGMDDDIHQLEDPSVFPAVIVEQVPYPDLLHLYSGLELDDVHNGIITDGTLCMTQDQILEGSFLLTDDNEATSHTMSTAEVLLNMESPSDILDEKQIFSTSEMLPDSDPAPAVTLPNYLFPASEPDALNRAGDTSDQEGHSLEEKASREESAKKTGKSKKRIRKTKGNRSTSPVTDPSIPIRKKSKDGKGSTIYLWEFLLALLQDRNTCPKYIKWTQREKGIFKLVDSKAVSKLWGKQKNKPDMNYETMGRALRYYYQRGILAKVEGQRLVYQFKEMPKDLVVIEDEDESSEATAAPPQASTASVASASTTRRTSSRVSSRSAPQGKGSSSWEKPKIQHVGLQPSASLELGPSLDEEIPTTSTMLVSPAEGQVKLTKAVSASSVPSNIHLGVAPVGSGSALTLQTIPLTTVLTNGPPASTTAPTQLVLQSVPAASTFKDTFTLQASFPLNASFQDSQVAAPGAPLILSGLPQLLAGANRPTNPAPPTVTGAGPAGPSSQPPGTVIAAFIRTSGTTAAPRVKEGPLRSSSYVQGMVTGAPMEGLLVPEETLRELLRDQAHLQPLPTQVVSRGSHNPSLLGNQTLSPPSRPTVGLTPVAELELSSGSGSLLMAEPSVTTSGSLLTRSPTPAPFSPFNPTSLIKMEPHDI
# Summary of the method: as §1
# ELK4 = target: T3, ELK4 (Homo sapiens, UniProt P28324-2 1-405); details: protein: recombinant; tags: N-terminal GST; dsDNA, one strand shown
# T3 sequence: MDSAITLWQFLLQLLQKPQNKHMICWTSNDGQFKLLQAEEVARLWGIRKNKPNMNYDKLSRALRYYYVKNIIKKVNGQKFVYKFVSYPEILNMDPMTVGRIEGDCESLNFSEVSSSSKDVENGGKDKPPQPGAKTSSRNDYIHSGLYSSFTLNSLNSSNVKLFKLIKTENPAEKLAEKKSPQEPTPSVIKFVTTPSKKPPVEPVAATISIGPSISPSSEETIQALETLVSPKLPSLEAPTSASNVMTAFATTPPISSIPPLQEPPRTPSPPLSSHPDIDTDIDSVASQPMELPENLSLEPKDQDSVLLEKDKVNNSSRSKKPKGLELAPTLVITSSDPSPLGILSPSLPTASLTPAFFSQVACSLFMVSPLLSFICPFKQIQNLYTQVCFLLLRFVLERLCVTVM
# Summary of the method: as §1
# ETV2 = target: T4, ETV2 (Homo sapiens, UniProt O00321 1-342); details: protein: recombinant; tags: N-terminal GST; dsDNA, one strand shown
# T4 sequence: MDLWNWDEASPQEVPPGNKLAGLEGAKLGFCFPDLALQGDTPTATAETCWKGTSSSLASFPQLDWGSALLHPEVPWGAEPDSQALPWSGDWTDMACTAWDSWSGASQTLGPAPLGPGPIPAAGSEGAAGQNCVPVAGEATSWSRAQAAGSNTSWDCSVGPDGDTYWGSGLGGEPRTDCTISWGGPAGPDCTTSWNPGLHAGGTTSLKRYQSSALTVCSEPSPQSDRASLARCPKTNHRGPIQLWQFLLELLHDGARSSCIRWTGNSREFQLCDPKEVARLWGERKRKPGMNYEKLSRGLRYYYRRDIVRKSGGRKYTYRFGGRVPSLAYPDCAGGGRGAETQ
# Summary of the method: as §1
# ELF3 = target: T5, ELF3 (Homo sapiens, UniProt P78545 1-371); details: protein: recombinant; tags: N-terminal GST; dsDNA, one strand shown
# T5 sequence: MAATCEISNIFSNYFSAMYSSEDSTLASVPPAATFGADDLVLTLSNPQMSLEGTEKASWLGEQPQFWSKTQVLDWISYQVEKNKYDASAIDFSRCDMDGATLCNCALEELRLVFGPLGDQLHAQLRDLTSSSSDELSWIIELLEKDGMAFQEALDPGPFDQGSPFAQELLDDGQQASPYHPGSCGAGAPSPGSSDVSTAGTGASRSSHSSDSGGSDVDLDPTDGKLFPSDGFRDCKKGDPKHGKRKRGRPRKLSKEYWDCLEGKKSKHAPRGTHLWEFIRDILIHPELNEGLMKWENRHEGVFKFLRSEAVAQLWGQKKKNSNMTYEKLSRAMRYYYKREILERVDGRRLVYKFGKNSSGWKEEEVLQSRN
# Summary of the method: as §1
# CRX = CRX (Homo sapiens, UniProt O43186 1-299); details: protein: recombinant; tags: N-terminal GST; dsDNA, one strand shown
# Chain of CRX (O43186 whole entry): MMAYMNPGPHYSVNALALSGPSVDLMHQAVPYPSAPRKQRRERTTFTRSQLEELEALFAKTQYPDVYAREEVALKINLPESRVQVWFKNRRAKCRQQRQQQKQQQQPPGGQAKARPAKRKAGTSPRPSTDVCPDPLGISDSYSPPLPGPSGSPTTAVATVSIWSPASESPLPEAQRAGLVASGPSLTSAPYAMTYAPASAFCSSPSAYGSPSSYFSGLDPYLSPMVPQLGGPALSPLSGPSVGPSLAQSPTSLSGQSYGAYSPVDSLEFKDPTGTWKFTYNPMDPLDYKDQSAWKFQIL
# Summary of the method: as §1
# ETV1 = ETV1 (Homo sapiens, UniProt P50549 1-477); details: protein: recombinant; tags: N-terminal GST; dsDNA, one strand shown
# Chain of ETV1 (P50549 whole entry): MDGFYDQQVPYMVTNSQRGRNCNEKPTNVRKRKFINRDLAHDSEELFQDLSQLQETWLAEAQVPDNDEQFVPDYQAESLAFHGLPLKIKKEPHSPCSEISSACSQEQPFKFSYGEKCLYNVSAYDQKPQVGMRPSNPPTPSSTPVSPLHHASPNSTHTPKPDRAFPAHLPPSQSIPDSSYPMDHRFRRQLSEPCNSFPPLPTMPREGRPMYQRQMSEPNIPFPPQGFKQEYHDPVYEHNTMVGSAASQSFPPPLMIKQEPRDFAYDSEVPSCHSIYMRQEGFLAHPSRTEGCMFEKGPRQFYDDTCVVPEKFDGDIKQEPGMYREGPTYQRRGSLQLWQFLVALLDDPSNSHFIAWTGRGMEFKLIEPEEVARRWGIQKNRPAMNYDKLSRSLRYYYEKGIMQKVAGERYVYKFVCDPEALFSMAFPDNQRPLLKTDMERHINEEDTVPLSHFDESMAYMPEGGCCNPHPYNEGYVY
# Summary of the method: as §1
# ERF = target: T6, ERF (Homo sapiens, UniProt P50548 1-548); details: protein: recombinant; tags: N-terminal GST; dsDNA, one strand shown
# T6 sequence: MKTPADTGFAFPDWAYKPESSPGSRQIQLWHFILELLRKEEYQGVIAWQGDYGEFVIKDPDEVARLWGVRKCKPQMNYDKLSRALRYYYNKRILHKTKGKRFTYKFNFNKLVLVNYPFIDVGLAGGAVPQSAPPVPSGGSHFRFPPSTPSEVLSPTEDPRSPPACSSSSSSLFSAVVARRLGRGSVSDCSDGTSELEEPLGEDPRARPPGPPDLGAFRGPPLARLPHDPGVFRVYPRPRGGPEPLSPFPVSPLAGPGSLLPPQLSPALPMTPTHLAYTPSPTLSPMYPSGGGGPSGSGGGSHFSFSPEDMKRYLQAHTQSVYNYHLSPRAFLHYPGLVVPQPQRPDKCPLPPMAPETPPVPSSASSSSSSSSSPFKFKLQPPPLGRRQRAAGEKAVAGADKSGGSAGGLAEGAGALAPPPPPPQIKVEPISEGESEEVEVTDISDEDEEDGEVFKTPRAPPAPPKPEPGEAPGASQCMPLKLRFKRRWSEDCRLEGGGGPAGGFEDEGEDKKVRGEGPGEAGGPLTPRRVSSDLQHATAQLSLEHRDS
# Summary of the method: as §1
# ETV3L = target: T7, ETV3L (Homo sapiens, UniProt Q6ZN32 1-361); details: protein: recombinant; tags: N-terminal GST; dsDNA, one strand shown
# T7 sequence: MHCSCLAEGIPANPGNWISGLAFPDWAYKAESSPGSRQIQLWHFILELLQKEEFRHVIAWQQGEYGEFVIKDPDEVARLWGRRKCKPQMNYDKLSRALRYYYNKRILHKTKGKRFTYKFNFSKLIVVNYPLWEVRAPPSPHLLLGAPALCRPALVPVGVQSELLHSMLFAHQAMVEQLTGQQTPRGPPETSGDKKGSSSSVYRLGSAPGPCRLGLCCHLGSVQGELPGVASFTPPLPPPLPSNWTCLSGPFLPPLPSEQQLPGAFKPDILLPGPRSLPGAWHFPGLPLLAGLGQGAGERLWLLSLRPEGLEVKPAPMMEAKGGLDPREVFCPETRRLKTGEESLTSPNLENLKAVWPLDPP
# Summary of the method: as §1
# ETS2 = target: T8, ETS2 (Homo sapiens, UniProt P15036 1-469); details: protein: recombinant; tags: N-terminal GST; dsDNA, one strand shown
# T8 sequence: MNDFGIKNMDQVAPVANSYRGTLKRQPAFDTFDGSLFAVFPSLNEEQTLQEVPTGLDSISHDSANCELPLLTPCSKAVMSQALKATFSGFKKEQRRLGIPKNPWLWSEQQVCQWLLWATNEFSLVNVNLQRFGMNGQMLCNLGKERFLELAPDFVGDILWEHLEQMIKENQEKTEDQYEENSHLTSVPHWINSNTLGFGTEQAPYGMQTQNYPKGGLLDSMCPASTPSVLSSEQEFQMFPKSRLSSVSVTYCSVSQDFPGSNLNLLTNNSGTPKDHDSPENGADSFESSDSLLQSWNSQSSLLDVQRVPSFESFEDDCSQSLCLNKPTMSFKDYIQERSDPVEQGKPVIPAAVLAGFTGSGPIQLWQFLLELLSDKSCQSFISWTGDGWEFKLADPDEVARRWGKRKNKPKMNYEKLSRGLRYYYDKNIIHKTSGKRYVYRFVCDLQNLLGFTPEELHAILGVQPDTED
# Summary of the method: as §1
# SPDEF = target: T9, SPDEF (Homo sapiens, UniProt O95238 1-335); details: protein: recombinant; tags: N-terminal GST; dsDNA, one strand shown
# T9 sequence: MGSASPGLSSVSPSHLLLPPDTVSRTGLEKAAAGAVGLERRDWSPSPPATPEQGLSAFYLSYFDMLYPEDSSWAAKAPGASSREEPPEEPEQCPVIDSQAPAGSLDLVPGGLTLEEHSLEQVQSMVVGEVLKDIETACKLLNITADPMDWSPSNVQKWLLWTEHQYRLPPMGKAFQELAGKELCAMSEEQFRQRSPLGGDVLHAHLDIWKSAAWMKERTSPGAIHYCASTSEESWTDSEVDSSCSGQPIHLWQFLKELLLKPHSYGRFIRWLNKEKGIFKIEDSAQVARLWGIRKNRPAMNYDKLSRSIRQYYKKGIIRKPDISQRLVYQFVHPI
# Summary of the method: as §1
# ETV7 = target: T10, ETV7 (Homo sapiens, UniProt Q9Y603 1-341); details: protein: recombinant; tags: N-terminal GST; dsDNA, one strand shown
# T10 sequence: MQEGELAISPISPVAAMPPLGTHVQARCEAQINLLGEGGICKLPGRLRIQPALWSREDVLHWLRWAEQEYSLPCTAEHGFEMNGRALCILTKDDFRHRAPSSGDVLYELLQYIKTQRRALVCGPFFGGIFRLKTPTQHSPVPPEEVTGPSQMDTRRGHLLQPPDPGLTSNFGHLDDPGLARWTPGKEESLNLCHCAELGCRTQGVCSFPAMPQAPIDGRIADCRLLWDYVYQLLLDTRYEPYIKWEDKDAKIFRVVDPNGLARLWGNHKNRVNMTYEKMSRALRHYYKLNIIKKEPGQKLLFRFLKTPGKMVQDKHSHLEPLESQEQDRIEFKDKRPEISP
# Summary of the method: as §1
# ELF5 = target: T11, ELF5 (Homo sapiens, UniProt Q9UKW6-2 1-255); details: protein: recombinant; tags: N-terminal GST; dsDNA, one strand shown
# T11 sequence: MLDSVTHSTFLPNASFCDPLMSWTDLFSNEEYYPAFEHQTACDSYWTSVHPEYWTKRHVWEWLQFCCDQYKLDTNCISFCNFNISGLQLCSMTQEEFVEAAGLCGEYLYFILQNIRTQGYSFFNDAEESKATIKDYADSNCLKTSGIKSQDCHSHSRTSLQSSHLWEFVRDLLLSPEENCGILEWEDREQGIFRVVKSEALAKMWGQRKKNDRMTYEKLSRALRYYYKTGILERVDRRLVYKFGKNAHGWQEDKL
# Summary of the method: as §1
# ETV3 = target: T12, ETV3 (Homo sapiens, UniProt P41162-2 1-143); details: protein: recombinant; tags: N-terminal GST; dsDNA, one strand shown
# T12 sequence: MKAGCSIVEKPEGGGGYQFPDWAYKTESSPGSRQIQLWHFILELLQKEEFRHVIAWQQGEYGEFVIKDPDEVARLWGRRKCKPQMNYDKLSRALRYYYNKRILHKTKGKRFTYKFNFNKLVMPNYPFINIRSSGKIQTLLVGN
# Summary of the method: as §1
# ETV6 = ETV6 (Homo sapiens, UniProt P41212 1-452); details: protein: recombinant; tags: N-terminal GST; dsDNA, one strand shown
# Chain of ETV6 (P41212 whole entry): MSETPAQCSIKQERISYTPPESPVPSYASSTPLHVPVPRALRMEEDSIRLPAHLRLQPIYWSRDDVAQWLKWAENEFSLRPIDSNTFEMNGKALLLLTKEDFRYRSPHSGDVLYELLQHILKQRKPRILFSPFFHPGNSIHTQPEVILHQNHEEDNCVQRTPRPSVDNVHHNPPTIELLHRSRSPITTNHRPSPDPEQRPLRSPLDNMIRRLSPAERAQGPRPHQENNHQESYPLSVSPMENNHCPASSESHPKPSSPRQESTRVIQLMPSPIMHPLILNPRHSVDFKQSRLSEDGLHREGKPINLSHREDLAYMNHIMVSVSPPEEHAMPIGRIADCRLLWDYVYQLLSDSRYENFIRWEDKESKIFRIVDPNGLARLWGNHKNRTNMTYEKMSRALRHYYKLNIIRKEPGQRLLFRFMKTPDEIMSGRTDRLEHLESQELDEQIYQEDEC
# Summary of the method: as §1
sequence,measurement,setting,value
AACTTC,binding signal,FEV,"3.12 fold enrichment (6-mer frequency, TF over GST control)"
same,binding signal,ETV5,"2.71 fold enrichment (6-mer frequency, TF over GST control)"
same,binding signal,HSF1,"2.02 fold enrichment (6-mer frequency, TF over GST control)"
same,binding signal,SPIC,"2.83 fold enrichment (6-mer frequency, TF over GST control)"
same,binding signal,ELF4,"2.44 fold enrichment (6-mer frequency, TF over GST control)"
same,binding signal,ELK4,"2.34 fold enrichment (6-mer frequency, TF over GST control)"
same,binding signal,ETV2,"2.52 fold enrichment (6-mer frequency, TF over GST control)"
same,binding signal,ELF3,"2.39 fold enrichment (6-mer frequency, TF over GST control)"
same,binding signal,CRX,"1.45 fold enrichment (6-mer frequency, TF over GST control)"
same,binding signal,ETV1,"2.6 fold enrichment (6-mer frequency, TF over GST control)"
same,binding signal,ERF,"2.22 fold enrichment (6-mer frequency, TF over GST control)"
same,binding signal,ETV3L,"2.51 fold enrichment (6-mer frequency, TF over GST control)"
same,binding signal,ETS2,"2.63 fold enrichment (6-mer frequency, TF over GST control)"
same,binding signal,SPDEF,"2.21 fold enrichment (6-mer frequency, TF over GST control)"
same,binding signal,ETV7,"2.3 fold enrichment (6-mer frequency, TF over GST control)"
same,binding signal,ELF5,"3.55 fold enrichment (6-mer frequency, TF over GST control)"
same,binding signal,ETV3,"2.57 fold enrichment (6-mer frequency, TF over GST control)"
same,binding signal,ETV6,"2.76 fold enrichment (6-mer frequency, TF over GST control)"
